Test results: PubChem BioAssay AID1663 (Broad Institute, 2009)
Among all 300,000 compounds or so, about 660 (0.22%) were called active.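 How the source made its calls: active means mean replicate score, as percent of positive control, at or above 50; inconclusive means mean below 50 but at least one replicate at or above 50; inactive means mean and every replicate below 50.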 The list comes from a sample in which actives are over-represented; it also holds similar structures and randomly drawn compounds.

Assay: blockers of SFLLRN-triggered platelet ATP release – cell-based, MLPCN, human platelets, primary screen (AID 1663)
Details: human platelet-rich plasma, SFLLRN dense granule ATP release, luminescence; stronger effect = higher value;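 compounds screened at 7.5 µM in platelet-rich plasma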

| Structure (SMILES) | inhibition |
| --- | --- |
| Cc1ccc(-n2ncc3c2CCCC3NC(=O)c2cnccn2)cc1C (stereo not given) | -0.139% (inactive) |
| COc1ccc(CCN2C(=O)N(c3ccc(OC)cc3)C(=O)C2CC(=O)Nc2ccc(OC)cc2)cc1 (stereo not given) | -2.02% (inactive) |
| CC(NC(=O)c1ccccc1C(=O)O)c1ccc(-n2ccnc2)cc1 (stereo not given) | 13.8% (inactive) |
| CCOc1ccc(S(=O)(=O)Nc2cccc(C(=O)NCC3(N4CCCCC4)CCCCC3)c2)cc1 | 5.48% (inactive) |
| Cc1c(Cl)cccc1NC(=O)NCc1ccc(C)n1C | -4.12% (inactive) |
| COc1ccc(C(=O)Nc2cccc(NC(=O)c3ccc(OC)cc3OC)n2)c(OC)c1 | 10.1% (inactive) |
| CCCC(=O)Nc1cccc(NC(=S)NC(=O)C(C)Oc2ccc(Cl)cc2Cl)c1 (stereo not given) | 4.37% (inactive) |
| OC(CNCc1ccc(Cl)c(Cl)c1)c1ccccc1 (stereo not given) | 52.7% (active) |
| CC(C(=O)NC1CCCCC1)N1C(=O)c2cccc3cccc1c23 (stereo not given) | 7.75% (inactive) |
| O=C1NNC(c2ccccc2)=N/C1=C\c1ccc(Cl)cc1 | -15.9% (inactive) |
| Cc1nn(CC(=O)Nc2ccc3c(c2)OCO3)c(C)c1[N+](=O)[O-] | 11.1% (inactive) |
| C/C(=N\NC(=O)c1cc2c(s1)CCC(C)C2)c1cccnc1 (stereo not given) | 9.94% (inactive) |
| CCOc1ccc(C(=O)Nc2cccc(SC)c2)cc1 | 25.4% (inactive) |
| CC1(c2ccc(Cl)cc2Cl)NC(=O)N(CC(=O)Nc2cccnc2Cl)C1=O (stereo not given) | -2.12% (inactive) |
| CN(CCO)c1ccc(/C=N/Nc2nncc3ccccc23)cc1 | 76.1% (active) |
| CC(=O)Nc1ccc(S(=O)(=O)NCC2CCC(C(=O)NCCc3ccccc3)CC2)cc1 (stereo not given) | -0.696% (inactive) |
| COc1ccc(NC(=O)c2cc(-c3ccc(C)cc3)on2)cc1 | 7.98% (inactive) |
| COc1ccc(-c2cc(-c3ccc(N)cc3)nc(N)c2C#N)cc1OC | 0.00483% (inactive) |
| COc1ccccc1-n1c(-c2cc(-c3ccco3)[nH]n2)n[nH]c1=S | 3.67% (inactive) |
| CCOCCCN(C(=O)Cn1nnc(-c2ccc(OC)c(OC)c2)n1)C(CC)C(=O)NC1CCCC1 (stereo not given) | 7.27% (inactive) |

| Structure (SMILES) | inhibition |
| --- | --- |
| CCN(CC(=O)Nc1ccc(C)c(S(=O)(=O)N(C)C)c1)Cc1ccccc1 | 2.21% (inactive) |
| O=C(c1ccco1)N1CCN(C(=O)c2ccc(COc3ccc(F)cc3)o2)CC1 | 60.5% (active) |
| Cc1nonc1C(=O)N/N=C/c1ccc(O)cc1 | 103% (active) |
| COc1cc(/C=N/Nc2nn3cnnc3c3ccccc23)cc(OC)c1OC | 11.5% (inactive) |
| Cc1ccc(Oc2nc(-c3ccccn3)nc3ccccc23)cc1 | 7.76% (inactive) |
| CCOC(=O)c1ccc(NC(=O)Cn2cnc3cc(C)c(C)cc32)cc1 | 9.16% (inactive) |
| Cc1ccc(S(=O)(=O)c2nc(NCCCn3ccnc3)sc2Cl)cc1 | -1.94% (inactive) |
| COc1ccc(S(=O)(=O)NCCCc2ccccc2)cc1 | 16% (inactive) |
| COc1cccc(C(=O)NNC(=O)c2cccc(F)c2)c1 | -6.44% (inactive) |
| CCCCn1c(N)c(N(CCC(C)C)C(=O)c2ccc(COc3ccccc3)o2)c(=O)[nH]c1=O | -0.548% (inactive) |
| Cc1cnc(NC(=O)c2ccc(Cl)nc2)s1 | -2.29% (inactive) |
| CCN1C(=NCc2ccc(OC)cc2)N[C@@H](CCc2ccccc2)[C@H](C(=O)NCc2ccc(OC)cc2)[C@H]1C | 9.74% (inactive) |
| CC1CCCCN1S(=O)(=O)c1ccc(S(=O)(=O)N(CC(=O)Nc2ccccc2)Cc2cccs2)cc1 (stereo not given) | 50.6% (active) |
| COc1ccc(/C=N/NC(=O)Cn2cc(C(F)(F)F)ccc2=O)cc1 | 3.51% (inactive) |
| CC(C)(CNCC(O)c1ccccc1)N1CCOCC1 (stereo not given) | 1.36% (inactive) |
| O=C(Oc1ccc(-c2nc(-c3ccccn3)no2)cc1)c1ccccc1 | 83.2% (active) |
| NNC(=O)CNC(c1ccccc1)c1cc(Cl)ccc1NC(=O)c1ccccc1 (stereo not given) | 2.02% (inactive) |
| O=S(=O)(Nc1ncccn1)c1ccc(NS(=O)(=O)c2cccc(Cl)c2Cl)cc1 | 1.24% (inactive) |
| COC(=O)/C=C\C(=O)Nc1cccc([N+](=O)[O-])c1 | 73% (active) |
| Cc1cccc(N=C2NN=C(c3c[nH]c4ccccc34)CS2)c1 | -0.733% (inactive) |

| Structure (SMILES) | inhibition |
| --- | --- |
| CCN1CCN(C(=O)C2CCCN(S(=O)(=O)c3ccc(OC)c(OC)c3)C2)CC1 (stereo not given) | 5.04% (inactive) |
| CCc1ccc(-c2nc(SCC(=O)NC3CCCC3)n[nH]2)cc1 | -5.4% (inactive) |
| CCOC(=O)/C(N=Nc1cc(C(=O)O)cc(C(=O)O)c1)=C(\O)CCl | 10.2% (inactive) |
| CC1CCC2(CC1)NC(=O)N(Cc1nnc(-c3cccs3)o1)C2=O (stereo not given) | 3.04% (inactive) |
| Cc1cccnc1CCNC(=O)C1CCC(=O)N(Cc2cccc(F)c2)C1 (stereo not given) | -10.1% (inactive) |
| COc1ccc(/C=N/NC(=O)c2ccc3c(c2)OCCO3)c(OC)c1 | -1.2% (inactive) |
| O=[N+]([O-])c1ccc2c(c1)Nc1nc3ccccc3nc1N2 | -4.77% (inactive) |
| O=C(N/N=C/c1ccccn1)c1cccc(NC(=O)c2ccc(Cl)cc2)c1 | 1.55% (inactive) |
| COc1cc2c(cc1OC)/C(=C/C(=O)c1ccc(NC(C)=O)cc1)NCC2 | 55.3% (active) |
| CC(C)=CCN1CCN(Cc2cc3ccccc3[nH]2)CC1CCO (stereo not given) | 9.2% (inactive) |
| C=CCn1c(C)cc(C(=O)CN2C(=O)c3ccccc3C2=O)c1C | 6.9% (inactive) |
| COc1ccc(C(C(=O)NC(C)(C)C)N(Cc2ccc(F)cc2)C(=O)CCC(=O)Nc2cc(C)on2)cc1 (stereo not given) | 2.89% (inactive) |
| O=C(NCC1(N2CCCCC2)CCCCC1)c1ccc(NS(=O)(=O)c2ccc(F)cc2)cc1 | 52.6% (active) |
| COc1cccc(N2CCN(c3ccc4nnc(CCC(=O)N5CCN(C)CC5)n4n3)CC2)c1 | 7.34% (inactive) |
| COc1ccc(/C(C)=N/NC(=O)c2ccc3nc[nH]c3c2)cc1 | 8.86% (inactive) |
| COc1cccc(C(C(=O)NC2CCCC2)N(C(=O)c2ccco2)c2cccc(C(C)=O)c2)c1OC (stereo not given) | -1.88% (inactive) |
| COc1ccc(C(=O)Nc2ccccc2C(=O)N/N=C/c2ccc(O)c(OC)c2)cc1 | 97.1% (active) |
| O=C(NCc1ccccc1)C1CCN(C(=O)Cc2ccccc2)CC1 | -35.6% (inactive) |
| N#Cc1c(N)nc2c3c(sc(=N)c2c1N)NC(=O)CC3c1ccccc1Cl (stereo not given) | -3.78% (inactive) |
| CSCCC(NC(=O)COc1ccccc1)C(=O)OCCOc1ccc(F)cc1 (stereo not given) | -11.3% (inactive) |
